Experiments:
Format in all cases: functional
Plasmodium falciparum [1] = experiment: GSK_TCMDC: Inhibition of Plasmodium falciparum 3D7 in whole red blood cells, using parasite LDH activity as an index of growth. Test compounds present at 2uM
Plasmodium falciparum [2] = experiment: GSK_TCMDC: Inhibition of Plasmodium falciparum Dd2 in whole red blood cells, using parasite LDH activity as an index of growth. Test compounds present at 2uM
HepG2 = experiment: GSK_TCMDC: Percent inhibition of human HepG2 cell line. Test compounds present at 10uM.

| SMILES | Inhibition (Plasmodium falciparum [1]) [%] | Inhibition (Plasmodium falciparum [2]) [%] | Inhibition (HepG2) [%] |
| --- | --- | --- | --- |
| COc1ccc(NC(=O)c2ccc(-c3cc(NC(=O)c4ccnc(N5CCCC5)c4)ccc3C)s2)cc1N1CCN(C)CC1.O=C(O)C(F)(F)F | 100 | 100 | 15 |
| COC(=O)c1cccc(CNCc2cccc(-c3cccc(-c4nc5cc(C(F)(F)F)ccc5[nH]4)c3)c2)c1.O=C(O)C(F)(F)F | 100 | 69 | 7 |
| COc1ccc(C2CC(=O)C3=C(C2)NC(C)=C(C(=O)OC(C)C)C3c2ccccc2F)cc1OC (stereo not given) | 100 | 99 | 14 |
| Cc1ccc(C(=O)Nc2cccc([N+](=O)[O-])c2)cc1S(=O)(=O)N1CC(C)CC(C)C1 (stereo not given) | 100 | 42 | 24 |
| O=C(Nc1ccc(OCc2ccccc2)cc1)c1nc2ccccc2nc1Cl | 96 | 95 | 48 |
| O=C(Nc1ccc(OC2CCN(Cc3ccccc3)CC2)c(Cl)c1)c1cccs1.O=C(O)C(F)(F)F | 96 | 95 | 2 |
| Cc1onc(-c2c(F)cccc2Cl)c1C(=O)Nc1ccccc1I | 99 | 52 | 0 |
| COc1ccc2nccc([C@@H](O)CN3CCC(NC(=O)/C=C/c4cccc(NC(C)=O)c4)CC3)c2c1 | 90 | 60 | 5 |
| COc1cc(C=Cc2ccc3ccccc3n2)cc(Br)c1OCC(=O)N(C)C | 99 | 87 | 28 |
| O=C(NCCCCN1CCC(c2ccc3c(c2OCCO)CCCC3)CC1)c1sc(-c2ccc(C(F)(F)F)cc2)nc1CO | 95 | 20 | 37 |
| Cc1cc(C=C(P(=O)(OC(C)C)OC(C)C)P(=O)(OC(C)C)OC(C)C)c2ccccc2c1O | 85 | 54 | 15 |
| COc1ccc2ncc(C#N)c(CCN3CCC(NCc4cnc5c(c4)OCCO5)CC3)c2n1.Cl | 91 | 24 | 3 |
| Cl.O=c1cc(NCCCNCc2ccc(Cl)c(Cl)c2)[nH]c2ccc(C(F)(F)F)cc12 | 100 | 68 | 10 |
| CC(=O)Nc1ncc(C(=O)Nc2cccc(-c3ccc(-c4nc5cccc(C)c5[nH]4)cc3)c2)s1 | 100 | 78 | 69 |
| COc1cc2nc(NCCc3ccccc3)nc(NCCc3ccccc3)c2cc1OC | 100 | 100 | 99 |
| CCOC(=O)N1NC(=O)N(c2ccccc2)C1(c1ccccc1)c1ccccc1 | 96 | 82 | 5 |
| CCOc1cc(N)c2nc3ccc([N+](=O)[O-])cc3cc2c1 | 100 | 78 | 73 |
| COc1ccccc1CCNc1nc(C)cc(N[C@@H](CC(C)C)C(=O)NCCc2ccccc2)n1.O=C(O)C(F)(F)F | 97 | 81 | 12 |
| CS(=O)(=O)NCCCNCc1ccc(-c2cccc(-c3nc4cc(C(F)(F)F)ccc4[nH]3)c2)cc1.O=C(O)C(F)(F)F | 100 | 83 | 17 |
| N#Cc1ccc(Sc2nnc(-c3ccccc3Cl)n2CC2CCCCC2)cc1[N+](=O)[O-] | 85 | 34 | 30 |

| SMILES | Inhibition (Plasmodium falciparum [1]) [%] | Inhibition (Plasmodium falciparum [2]) [%] | Inhibition (HepG2) [%] |
| --- | --- | --- | --- |
| CC(CN1CCN(C)CC1)C(=O)Nc1ccc(-c2ccc(-c3nc4ccccc4[nH]3)cc2)cc1 (stereo not given) | 92 | 87 | 13 |
| Br.c1ccc(-c2ccc(-c3csc(Nc4ccncc4)n3)cc2)cc1 | 100 | 97 | 30 |
| Cc1ccnc(NC(=O)c2cc(-c3cccc([N+](=O)[O-])c3)nc3onc(C)c23)c1 | 91 | 44 | 5 |
| COc1cccc2c(C)cc(NCc3ccc(Cl)cc3)nc12 | 97 | 5 | 7 |
| CCN(CC)CCN(Cc1ccc(-c2ccc(C(F)(F)F)cc2)cc1)C(=O)Cn1c(CCc2cccc(F)c2F)cc(=O)cc1-c1ccccc1 | 94 | 64 | 33 |
| COc1cccc(Nc2nc(N)c3ccccc3n2)c1.Cl | 88 | 47 | 18 |
| O=C(/C=C/c1ccc(Cl)c(Cl)c1)NCCCCCN1CCC(NC(=O)Nc2cccc(Cl)c2F)CC1 | 100 | 30 | 75 |
| O=[N+]([O-])c1ccc2c(c1)c1ccccc1n2Cc1ccccc1O | 93 | 84 | 0 |
| O=C(Nc1ccc(N2CCCCC2)c(Cl)c1)c1ccc(Br)o1 | 94 | 94 | 0 |
| O=C(O)C(F)(F)F.OCCN1CCN(Cc2cccc(-c3ccc(-c4nc5cc(C(F)(F)F)ccc5[nH]4)s3)c2)CC1 | 100 | 98 | 42 |
| CCCCCCOc1ccc(C(=O)N[C@H]2CCN(CCCCCNC(=O)/C=C/c3ccc(Cl)c(Cl)c3)C2)cc1 | 99 | 25 | 10 |
| Oc1ccc(Cl)cc1Nc1nc(C(F)(F)F)nc2ccccc12 | 86 | 63 | 16 |
| CC[C@H]1CN(CCCC(=O)c2ccccc2)CC[C@H]1CCCc1ccnc2ccc(OC(=O)c3ccccc3)cc12.O=C(O)C(=O)O | 83 | 68 | 28 |
| CN1CCC(C(=O)N(Cc2ccc(-c3ccc(CNCCc4ccc(S(C)(=O)=O)cc4)cn3)cc2)Cc2ccc3c(c2)OCO3)CC1.O=C(O)C(F)(F)F | 91 | 51 | 16 |
| Cc1ccccc1OCCCN1CCN(CC(c2ccc(F)cc2)N2CCN(C(C)C)CC2)CC1.Cl (stereo not given) | 99 | 64 | 20 |
| O=C(Nc1cccc(-c2ccc(CN3CCCC3)cc2)c1)c1cccc(Cl)c1.O=C(O)C(F)(F)F | 100 | 61 | 32 |
| O=C(NC1CCN(Cc2ccccc2)CC1)c1cc(-c2ccncc2)nc2ccc(Cl)cc12 | 97 | 27 | 17 |
| CN1CCN(c2ccnc3ccc(NC(=O)N(C)c4ccc(Cl)c(Cl)c4)cc23)CC1 | 100 | 85 | 5 |
| Nn1c(=O)oc2ccc(Cl)cc2c1=O | 97 | 96 | 4 |
| COc1ccc(CNC2CCN(C)CC2)cc1-c1ccc(S(=O)(=O)NCc2ccccc2)cc1.O=C(O)C(F)(F)F | 100 | 99 | 56 |

| SMILES | Inhibition (Plasmodium falciparum [1]) [%] | Inhibition (Plasmodium falciparum [2]) [%] | Inhibition (HepG2) [%] |
| --- | --- | --- | --- |
| CC(O)C1CCCCN1C(=O)c1cccc(-c2ccc(-c3nc4cc(F)ccc4[nH]3)cc2)c1 (stereo not given) | 100 | 99 | 46 |
| Oc1ccccc1CN1CCC2(CCCN(Cc3ccccc3F)C2)C1 (stereo not given) | 98 | 83 | 13 |
| Cl.c1ccc(C(c2cccs2)N2CCN(Cc3ccc(OCCCN4CCCCC4)cc3)CC2)cc1 (stereo not given) | 91 | 14 | 41 |
| Cc1ccc(NC(=O)c2ccc(CN3CCCN(Cc4cccc(O)c4)CC3)cc2)cc1C.O=C(O)C(F)(F)F | 98 | 25 | 33 |
| CC(C)n1ncc2c3c(N)nc(N)nc3ccc21 | 98 | 6 | 64 |
| COc1ccccc1Nc1nc(C)cc(NCc2ccc(-n3ccnc3)cc2)n1 | 90 | 10 | 5 |
| COc1ccc2[nH]ccc(=NN=Cc3cccc(C)n3)c2c1 | 100 | 99 | 16 |
| CS(=O)(=O)CCNc1nccc(N2CCc3ncnc(Nc4ccc(OCc5cccc(F)c5)c(Cl)c4)c3C2)n1 | 100 | 100 | 8 |
| Cc1[nH]c2ccccc2c1C=NNc1nc(=Nc2ccccc2)[nH]c(=Nc2ccccc2)[nH]1 | 87 | 23 | 3 |
| Cc1cc(C)cc(Oc2c(C(F)(F)F)oc3c(CN4CC(C)OC(C)C4)c(O)ccc3c2=O)c1 (stereo not given) | 89 | 54 | 5 |
| O=C(Nc1cccc(-c2ccc(-c3nc4ccccc4[nH]3)cc2)c1)c1csnn1 | 91 | 21 | 31 |
| COc1ccc2nccc(N(C)CC3(O)CCC(NCc4ccc5c(n4)NC(=O)CS5)CC3)c2n1.Cl (stereo not given) | 98 | 23 | 1 |
| CCCCc1ccc(-c2nc(NC(=O)Nc3[nH]c(-c4ccccc4)nc3C(=O)OCC)c(C(=O)OCC)[nH]2)cc1 | 95 | 26 | 0 |
| COc1ccc2ncc(F)c([C@H](O)CN3CCC(NCc4ccc5c(c4)NC(=O)CO5)CC3)c2c1.Cl | 100 | 100 | 16 |
| CCOc1cc(C(=O)NC2CCN(Cc3ccccc3)CC2)ccc1-c1nc2cc(Cl)c(F)cc2[nH]1 | 100 | 51 | 13 |
| C=C[C@]1(C)C[C@@H](OC(=O)c2cncn(COC)c2=O)[C@]2(C)[C@H](C)CC[C@]3(CCC(=O)[C@H]32)[C@@H](C)[C@@H]1O | 96 | 7 | 0 |
| COc1ccc(-c2ccc(NC(=O)c3cccc(Cl)c3)cc2)cc1CN(C)CCN(C)C.O=C(O)C(F)(F)F | 100 | 35 | 22 |
| O=C(NC12CC3CC(CC(C3)C1)C2)C(=O)c1c[nH]c2ccccc12 | 97 | 2 | 16 |
| O=C(O)C(F)(F)F.O=[N+]([O-])c1cccc(CNCC2CCN(Cc3ccc(-c4ccccc4)cc3)CC2)c1 | 100 | 91 | 28 |
| COc1ccc(CNCc2ccc(-c3ccc(-c4nc5cc(C(F)(F)F)ccc5[nH]4)s3)cc2)cc1.O=C(O)C(F)(F)F | 100 | 98 | 38 |
